TSG101-PTAP inh = blocks PTAP/TSG101 interaction to inhibit HIV-1 budding | Q99816 | Fluorescence polarization, FITC-PTAP peptide / Tsg101 binding | Potency, µM (series often up to 115 µM), for the others: top-dose activity change, negative = inhibition, actives largely listed as inhibitors | 340,000 tested, under 10 active | AID 493005; active = well fitted inhibition curve with a large enough effect in the main read-out, with a control signal flat, not every such curve was filed as active; inconclusive = small, poorly fitted or top-dose-only effect, or effect the other way, or a change in a side signal; inactive = no such curve, though single readings can be large or run the other way; also: % of control where 0% means no effect
Target sequence (Q99816 whole entry, looked up): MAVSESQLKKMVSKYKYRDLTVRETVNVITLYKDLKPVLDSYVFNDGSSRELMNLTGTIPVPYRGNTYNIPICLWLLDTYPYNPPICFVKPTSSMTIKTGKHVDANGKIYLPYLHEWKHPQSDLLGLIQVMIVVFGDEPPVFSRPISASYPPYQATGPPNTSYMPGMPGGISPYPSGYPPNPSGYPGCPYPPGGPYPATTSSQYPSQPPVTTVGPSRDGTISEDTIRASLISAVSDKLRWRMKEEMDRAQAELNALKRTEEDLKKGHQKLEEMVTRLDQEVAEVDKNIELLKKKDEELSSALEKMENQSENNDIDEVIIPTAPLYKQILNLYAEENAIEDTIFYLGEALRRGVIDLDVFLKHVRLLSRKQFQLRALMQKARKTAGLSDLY
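Fluorescence anisotropy tracks displacement of a FITC-tagged PTAP peptide (50 nM) from the Tsg101 binding domain (10 uM), following a 20 min room-temperature incubation at pH 7.5.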
KB-3-1 tox = kills parental KB-3-1 adenocarcinoma cells. KB-3-1 viability, CellTiter-Glo ATP luminescence, 72 h. Potency, µM (highest dose often 46.1 µM), actives largely listed as cytotoxic. 400,000 tested, 1.4% active; also: % is scaled to controls: 0 for no effect and ±100 for the full control effect; nearly all actives have a fitted effect of over 60% in size
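Here the drug-naive KB-3-1 line serves as comparator for MDR sub-line selectivity; cells received compound titrations, 72 h at 37 °C, then CellTiter-Glo readout.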
KB-V1 cytotox = kills drug-selected multidrug resistant KB-V1 cells | AID 1347076 | KB-V1 MDR cells viability, CellTiter-Glo, 72 h | Potency, µM (doses to about 46.1 µM), hits mostly cytotoxic | 400,000 tested, 3.4% active; also: % is scaled to controls: 0 for no effect and ±100 for the full control effect; nearly all actives have a fitted effect of over 60% in size
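Cytotoxicity toward P-gp-expressing KB-V1 cells was determined as loss of CellTiter-Glo luminescence after 72 h at 37 degrees C. Compounds were tested in quantitative HTS format across a concentration range, with curves fitted to normalized data.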
PINK1 modulator = PINK1 expression modulation; PINK1 immunofluorescence, high-content cytometry, 24 h; 410,000 tested, 0.2% active; AID 624263; Potency, µM (titrated, usually from 76.6 µM), inactives show at the highest dose activation (PINK1 increase), usual class: activators; active = well fitted activation curve with a large enough effect; inconclusive = small, poorly fitted or top-dose-only effect; cell line not stated here; also: % of control where 0% means no effect; nearly all actives have a fitted effect of over 65% in size
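PINK1 protein level read as immunofluorescence by microplate cytometer in a fixed, stained stable cell line after 24 h exposure to five compound concentrations, with CCCP as control.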
SW480 rerep = inducers of DNA re-replication in SW480 colon cancer cells | SW480 DNA re-replication, Hoechst DNA content imaging, 48 h | Potency, µM (series often up to 46.1 µM), without a hit: at the highest dose re-replication activation, actives largely listed as activators | 340,000 tested, 1.8% active; also: % of control where 0% means no effect; nearly all actives have a fitted effect of over 55% in size
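Quantitative HTS format with DMSO vehicle controls; 48 hr drug incubation at 37 C, then 40 min Hoechst staining and scanning imager measurement at 405 nm excitation.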
MCF10A rerep = DNA re-replication induction in MCF 10a cells | 350,000 tested, 2.9% active | Potency, µM (highest dose often 46.1 µM), without a hit: at the top dose activity, positive = re-replication, actives largely listed as activators | MCF 10A DNA re-replication, Hoechst nuclear intensity, 48 h; also: % of control where 0% means no effect; nearly all actives have a fitted effect of over 50% in size
An asterisk follows results filed as active; i = inactive; ? = inconclusive; nt = no result shown; ! = repeats disagree; [ ] = another dose, or the depositor's remark. A selection: hits, their analogues and other compounds. The true share with any hit is near 6.8%. Unless noted, calls follow the shape of the dose curve; as a rule, active = well fitted curve in the direction sought with a large enough effect; inconclusive = small, poorly fitted or top-dose-only effect, or another doubt; inactive = no such curve, though single readings can be large; an effect the other way counts as inactive or inconclusive. Potency is read from the fitted curve at half-maximal effect.

SMILES | TSG101-PTAP inh | KB-3-1 tox | KB-V1 cytotox | PINK1 modulator | SW480 rerep | MCF10A rerep
COc1ccccc1CNS(=O)(=O)c1ccc(-c2cc(C)no2)cc1 | 0% | 1.3µM* | ? | 1% | -4% | ?
O=C(Nc1ccc(S(=O)(=O)NC2=NCCCCC2)cc1)c1ccc(C(F)(F)F)cc1 | -5% | 21µM* | 21µM* | -1% | 1% | 5%
COc1cc2c(cc1OC)C(COc1ccc3c(C)cc(=O)oc3c1)N(C(=O)Cc1ccc(F)cc1)CC2 (stereo not given) | nt | i | i | 0% | nt | nt
COc1ccc(Nc2cc(C)nc3ccccc23)cc1 | -3% | i | i | 0%[38.3 µM] | -7% | 5%
Cc1ccc(CNC(=O)c2ccc(Cn3c(SCc4ccc(F)cc4)nc4cccnc43)cc2)o1 | nt | i | i | 2% | nt | nt
Cc1ccccc1CNC(=O)c1ccc(NC(=O)c2nsc3ccccc23)cc1 | nt | i | i | 0% | nt | nt
Nc1nc(=S)ss1 | -7% | i | i | 1% | ? | 21µM*
CC(=O)NC(=O)c1ccc(-c2ccc(Cl)cc2)o1 | -5% | ? | 8.2µM* | -2% | -13% | -1%
CCc1ccc(C(=O)C[n+]2cccc3cc(OC)ccc32)cc1 | -2% | 13µM* | i | 0% | 0% | -2%
CCOC(=O)c1c(-c2ccc(C)o2)csc1NC(=O)CN1CCCCC1 | -1% | i | ? | ? | 1% | 23µM*
O=C(COc1ccccc1C(=O)Nc1ccccc1)NCCCCc1ccccc1 | nt | nt | nt | 2% | nt | nt
CC(=O)c1sc2c(c1OC(=O)c1ccc(Cl)cc1Cl)c(=O)n(-c1ccccc1)c(=S)n2-c1ccccc1 | 3% | ? | ? | 2% | 4% | ?
COc1ccc(-c2nn3c(-c4ccco4)nnc3s2)cc1OC | -16% | i | ? | -1% | -12% | 0%[9.22 µM]
O=C1CCCC2=C1C(c1ccco1)Nc1ccc3ccccc3c12 (stereo not given) | -5% | i | 21µM* | 8% | -34% | 0%
CCc1cccc2c(-c3ccc(F)cc3)nc(SCC(=O)Nc3ccccc3)nc12 | nt | nt | nt | 0% | nt | nt
Cc1cc(C)c(NC(=O)c2cc(S(=O)(=O)N3CCCC3)cn2C)c(C)c1 | nt | i | i | -1% | nt | nt
O=C(Cn1c(=O)c2cccn2c2ccc(F)cc21)N1CCN(c2ccccc2F)CC1 | nt | nt | nt | 6% | nt | nt
CCOc1ccc(NC(=O)C(CC)n2nc(-c3ccc(C)c(C)c3)ccc2=O)cc1 (stereo not given) | nt | i | i | 1% | nt | nt
CCOC(=O)c1c(NC(=O)CN2CCN(c3cccc(Cl)c3)CC2)sc(C)c1C | -5% | i | i | 3% | 11% | 5%
COc1cc(/C=C(/C(=O)c2cccs2)c2nc3ccccc3[nH]2)ccc1O | -4% | ? | 16µM* | -46%[38.3 µM] | 7.3µM* | 4.1µM*
Cn1nnnc1NN=Cc1ccccc1 | nt | i | 18µM* | 0% | nt | nt
c1ccc2c(c1)C1=NCCN1c1ccccc1-2 | nt | ? | 12µM* | -2% | nt | nt
c1ccc(CN2CCN(C(c3ccccc3)c3ccccc3)CC2)cc1 | -1% | i | ? | ? | 8% | 21µM*
NC(=O)[C@@H]1CCCN1C(=O)CCN1Cc2ccccc2OC(c2ccccc2F)C1 (stereo not given in full) | nt | nt | nt | 0% | nt | nt
COc1cc(/C=N/NC(=O)c2cc(-c3ccccc3OC(C)C)nc3ccccc23)ccc1O | 0% | 18µM* | 12µM* | -1% | ? | 10µM*
SMILES | TSG101-PTAP inh | KB-3-1 tox | KB-V1 cytotox | PINK1 modulator | SW480 rerep | MCF10A rerep
COc1cc2c(c(OC)c1)C(c1cccc(F)c1F)CC(=O)N2 (stereo not given) | nt | i | i | 1% | nt | nt
O=C(NCC(c1ccc2c(c1)OCO2)N1CCOCC1)c1cccc(Cl)c1 (stereo not given) | nt | i | ? | -1% | nt | nt
CCCCCOc1ccc(NC(=O)Cn2c(-c3nonc3N)nc3ccccc32)cc1 | nt | i | ? | 0% | nt | nt
CN(C(=O)COC(=O)C1CCN(S(=O)(=O)c2c(Cl)cccc2Cl)CC1)C1CCCCC1 | 0% | i | i | 2% | 3.7µM* | ?
CCOc1ccc(NC(=O)CN(C)C(=O)c2cccnc2Sc2ccc(C)cc2C)cc1OCC | -3% | i | 16µM* | 3% | -3% | -2%
CCn1cc2nc(SCc3cccc(C(F)(F)F)c3)n(Cc3ccc(Cl)cc3)c(=O)c2n1 | nt | ? | ? | 2% | nt | nt
COc1ccc2[nH]c(CN3CCN(CCC(C)C)C(CCO)C3)c(C)c2c1 (stereo not given) | 1% | i | i | -1% | -2% | 3%
Cc1csc(SCC(=O)Nc2nc(-c3ccccc3)cs2)n1 | -2% | i | i | -2% | -2% | 4%
COCCN(CC(=O)Nc1ccccc1C(F)(F)F)C(=O)/C=C/c1cc(Cl)c2c(c1)OCCO2 | 0% | i | 3.7µM* | 1% | 17% | 12%
CCOc1ccc(N(CC)C(=O)Cn2cnc3sc(C)c(S(=O)(=O)N4CCN(c5ncccn5)CC4)c3c2=O)cc1 | nt | i | i | 2% | nt | nt
COc1ccc(C(CCNCc2ccccc2)c2ccc(F)cc2)cc1 (stereo not given) | -1% | ? | 18µM* | -3% | nt | 10%
CCOc1ccc(S(=O)(=O)Nc2ccc3c(c2)n(C)c(=O)n3C)cc1 | -10% | ? | 15µM* | 2% | -6% | 14%
COc1ccc(CC(=O)N(Cc2nc(-c3ccc(C)cc3)no2)C(C)C)cc1 | nt | i | i | 3% | nt | nt
CCCNC(=O)CSc1nc2nc(C)c(Cc3ccccc3Cl)c(C)n2n1 | nt | i | i | -1% | nt | nt
O=C(NCCCN1CCN(c2cccc(Cl)c2)CC1)c1ccc2nc(Cc3ccccc3)oc2c1 | nt | 15µM* | ? | 2% | nt | nt
O=C(C[n+]1cc(-c2ccccc2)n2c1CCC2)Nc1nc(-c2ccccc2)cs1 | 0% | 16µM* | i | 1% | -5% | -6%
N=c1c(C(=O)NCc2ccco2)cc2c(=O)n3ccccc3nc2n1Cc1ccccc1 | -5% | ? | ? | 1% | 15µM* | 18µM*
Cc1ccc(NC(=O)N2CCc3ccccc32)cc1C | 1% | i | i | 5% | 1% | ?
NC(=S)NN=C1c2cc(OCCN3CCOCC3)ccc2-c2ccc(OCCN3CCOCC3)cc21 | -4% | 23µM* | ? | -3% | ? | ?
Clc1cccc(CSc2nnc(C3CCNCC3)o2)c1 | nt | i | i | 0% | nt | nt
